An excerpt weighted towards active compounds, which were near 3.5% of everything screened.
Pf apPOL block: Pf-apPOL inhibitors, biochemical, fluorescence | Plasmodium falciparum apicoplast DNA polymerase (apPOL) | Recombinant Pf-apPOL, molecular beacon fluorescence, 1.5 h | inhibition, % at 10 µM | 0.25% of 210,000 active
mHTT CaM bind: mutant huntingtin-calmodulin interaction inhibitors – biochemical, AlphaScreen, primary screen. AlphaScreen His-mHTT/GST-CaM binding, luminescence. 3.6% of 190,000 active. inhibition, % at 15 µM. P42858
A number is an active result; i = inactive; nt = no result shown; ! = a repeat was not active. Rule as the data show it: active = inhibition above about 50%; inactive = the rest.

SMILES	Pf apPOL block	mHTT CaM bind
CC1C(=O)N(Cc2cn(Cc3ccco3)nn2)CCS(=O)(=O)N1Cc1ccc(-c2ccccc2C(F)(F)F)cc1 (centres undefined)	i	68
CSc1ccccc1NC(=O)c1cc(-c2cccs2)nn1C	i	i
COc1ccc(C=C2Oc3c(ccc4c3CN(CCN3CCOCC3)CO4)C2=O)cc1OC	i	62
COc1ccc(CC(=O)N2CCc3c(c(C(=O)NCc4ccccc4)nn3C)C2)cc1	i	61
NCC1OC(n2cnc3c(N)ncnc32)C(O)C1O (centres undefined)	i	i
O=C(c1ccc(F)cc1)N1CCN(c2ccc([N+](=O)[O-])c(NC3CC3)c2)CC1	i	i
Cc1ccc(N(C(=O)c2ccc(C(C)(C)C)cc2)C2C=CS(=O)(=O)C2)cc1 (centres undefined)	80	i
COc1ccc(C2CC(c3ccc(SC)cc3)n3nnnc3N2)cc1 (centres undefined)	i	i
CCn1cnc2c(-c3ccccc3)cn(CC(=O)Nc3ccccc3C(F)(F)F)c2c1=O	i	i
CC(C)(C)[C@H]1CCC(=O)N([C@H](COc2ccccc2)Cc2ccccc2)CC1	i	63.7
CCc1nc(-c2cccnc2N2CCCC(C(=O)N3CCCCC3)C2)no1 (centres undefined)	i	i
O=C1CSC(c2cn(-c3ccccc3)nc2-c2cc3ccccc3oc2=O)N1Cc1ccco1 (centres undefined)	i	i
Cc1ccccc1-n1c(CCC(=O)O)ccc1-c1cccs1	i	i
CC1=NN(C(=O)c2ccccc2Cl)C(O)(c2ccc(Cl)cc2)C1 (centres undefined)	i	i
O=C(COc1ccc(Cl)cc1Cl)Nc1ccccc1F	i	i
Cn1nc(C(=O)NCc2ccc(F)cc2)c2c1CCN(C(=O)C1CCC1)C2	i	i
Nc1ccc(-c2c3ccccc3nc3cc(N)ccc23)cc1	i	100.3
CCN(CC)c1ccc(C=Nc2ccc(Cl)c([N+](=O)[O-])c2)c(O)c1	i	i
O=C(/C=C1\Sc2ccccc2N(Cc2ccc(F)cc2)C1=O)NCCc1ccccc1	i	i
CSc1nnc2c(n1)OC(c1ccc(Br)cc1)N(C(C)=O)c1ccccc1-2 (centres undefined)	i	75
FC(F)Oc1ccccc1C1CC(c2ccc(Cl)cc2)Nc2ncnn21 (centres undefined)	i	i
O=C(c1ccc(Cn2cncn2)cc1)N1CCc2ccccc2C1	i	i
COc1ccc(C=C2Oc3cc(OC(=O)c4cc(OC)c(OC)c(OC)c4)ccc3C2=O)c(OC)c1	i	i
O=C(Cn1cnc([N+](=O)[O-])n1)Nc1cc(Oc2cccc(C(F)(F)F)c2)cc([N+](=O)[O-])c1	i	51
COc1cc(-c2nc3ncccn3c2Nc2ccc(C)cc2)ccc1O	i	i
SMILES	Pf apPOL block	mHTT CaM bind
O=C(CN1CCN(c2ccc(Cl)cc2)CC1)c1ccc(O)c(O)c1	i	i
CCN1C(=O)/C(=C\c2nc3ccccc3c(=O)n2-c2ccccc2C)c2ccccc21	i	63
O=C(CCC1CCCC1)NCc1ccc2[nH]c3c(c2c1)CCCC3	i	100
O=[N+]([O-])c1ccc(/C=C/C=Nc2ccccc2O)cc1	i	83
COc1ccc(C(=O)N2CCC(N3CCCCCC3)CC2)cc1	i	i
O=C(NCCC1=CCCCC1)c1ccncc1	i	i
COc1cccc(N(C(C)=O)C2=C(NC3CCCCC3)C(=O)c3ccccc3C2=O)c1	i	62
O=C(NC1CCCCC1)C1CCCN(c2cn[nH]c(=O)c2)C1 (centres undefined)	i	i
Cc1ccc(C2=C/C(=C\c3ccccc3C)C(=O)O2)cc1	i	i
COc1cccc(/C=C2/C(=O)N(c3cccc(Cl)c3)N=C2C)c1	i	96
Cc1scc2nc(C(=O)Nc3ccccc3)nc(N3CCCC3)c12	i	i
O=C(c1ccc(OCC2CCCN(C(=O)c3cccc(F)c3)C2)cc1)N1CCOCC1 (centres undefined)	i	i
S=c1[nH]nc(-c2ccncc2)n1/N=C/C=C/c1ccco1	nt	i
CCN(CC)c1ccc2cc(C(N)=O)c(=Nc3ccc(C)cc3)oc2c1	i	i
O=C(c1cccs1)N1CCN(c2ccc3nnc(-c4ccco4)n3n2)CC1	i	56
Cc1cc(C)cc(N(CC(=O)Nc2ccc(F)c(Cl)c2)S(C)(=O)=O)c1	i	56.4
Oc1ccc(N=Nc2ccccc2)c(O)c1	i	nt
Cc1ccc(-c2ccc(/C=C/C(=O)c3ccco3)o2)cc1	i	i
Cn1c(C(=O)NCCCN2CCCCC2)cc2c1CCN(Cc1ccccc1)C2	i	93
CCc1ccccc1N1CCN(C(=O)c2ccc(Cl)cc2)C(C)C1=O (centres undefined)	i	i
O=C(CC(=O)c1ccccc1Cl)c1ccccc1O	i	50
COc1cc(-n2cnc3cc(C(=O)NCC(OC)OC)ccc32)cc(OC)c1OC	i	i
CN(CCCNC(=O)C1(n2cccc2)CCCCC1)Cc1ccccc1	i	i
COc1cccc(CC(=O)N2CCN(C3=NC=CN4C3=NCC4C)CC2)c1 (centres undefined)	i	i
O=C(Nc1ccc(Br)cc1)c1ccc2snnc2c1	i	i
SMILES	Pf apPOL block	mHTT CaM bind
CC1CCCN(C(=O)c2cc3c(n2C)CCN(Cc2ccccc2)C3)C1 (centres undefined)	i	68.7
Cc1nn(C)cc1-c1nnc(-c2ccnn2C(F)F)o1	nt	i
Cc1c(C=O)c(C=O)c(C)n1-c1ccc(N(C)C)cc1	i	i
CCCn1nc(C(=O)NC(C)c2ccccc2)ccc1=O (centres undefined)	i	i
N#C/C(=C\c1ccc(Sc2nc3ccccc3[nH]2)o1)c1nc2ccccc2[nH]1	i	100
Fc1ccc(-n2cc(-c3noc(-c4ccccc4F)n3)nn2)cc1	i	i
CC(=O)Nc1cccc(NC(=O)c2sc3nc(-c4ccccc4)cn3c2C)c1	i	i
COC(=O)C1=C(N)OC2=C(C(=O)CC(C)(C)C2)C1c1ccccc1[N+](=O)[O-] (centres undefined)	i	i
O=C(CSc1nnc(-c2cccnc2)n1C1CCCCC1)Nc1cccc(F)c1	i	i
Cc1ccc(NC(=O)N2CCC3(CC2)Nc2cc(F)ccc2-n2cccc23)cc1Cl	i	77
Cc1ccc(O)c(NC(=O)c2nn3c(c2Cl)NC(c2cccs2)CC3C(F)(F)F)c1 (centres undefined)	i	55.0
O=C(NCCCN1CCOCC1)C1CCc2sc(C(=O)N3CCOCC3)cc2C1 (centres undefined)	i	i
COc1ccc(NC(=O)CN2C(=O)C(c3ccccc3)=NC23CCC(C)CC3)cc1OC (centres undefined)	i	i
Cc1cccc(C2=NN(c3ccccc3)[C@@H](C(=O)N3CCOC3=O)[C@@H]2c2ccccc2)c1	i	i
CCc1ccc(S(=O)(=O)N=C2C=C(Nc3cccc(C(=O)O)c3)C(=O)c3ccccc32)cc1	i	80
C=CCNC(=O)CN(c1ccc(C)cc1)S(=O)(=O)c1ccc(F)cc1	i	i
O=[N+]([O-])c1cc(Oc2ccc3c(c2)CCC3)cc(-n2cnnn2)c1	nt	51
CNC(=O)CN1C(=O)/C(=C/c2ccc(C(F)(F)F)cc2)Sc2ccccc21	i	i
Cc1csc(NC(=O)c2ccc(N3CCCC3)nn2)n1	i	72
